Reference: PubChem BioAssay (NCATS)
Several values for one entry are separate records, joined by “and”; a condition that tells them apart may be missing. Identical values can stand only once. Inconclusive results are not listed. Activity calls are given as the source filed them. Unless noted, calls come from the whole dose curve; as a rule, active = well fitted curve in the direction sought with a large enough effect; inconclusive = small, poorly fitted or top-dose-only effect, or another doubt; inactive = no such curve, though single readings can be large; an effect the other way counts as inactive or inconclusive.

Key:
C33A = assay: Primary qHTS to identify gynecologic anti-cancer compounds using libraries of approved drugs and bioactive compounds (AID 1345084); settings: Gynecologic cancer cell panel viability, ATPlite luminescence, 48 h; series mostly up to 57.5 µM; note: % is set by controls: 0 for no effect and ±100 for the full control effect; nearly all actives have a fitted effect of over 55% in size
Procedure, shortened: (§1)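 Luminescence from the ATPlite ATP-monitoring reagent indicates viable cell number; lower signal means cytotoxicity. Cells received compound 16 h after seeding and were exposed for 48 h across five concentrations.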

CAOV3 = assay: as above; settings: Gynecologic cancer cell panel viability, ATPlite luminescence, 48 h; series mostly up to 57.5 µM
Procedure, shortened: as §1

CASKI = assay: as above; settings: Gynecologic cancer cell panel viability, ATPlite luminescence, 48 h; series mostly up to 57.5 µM
Procedure, shortened: as §1

Es-2 = assay: as above; settings: Gynecologic cancer cell panel viability, ATPlite luminescence, 48 h; series mostly up to 57.5 µM
Procedure, shortened: as §1

HeLa = assay: as above; settings: Gynecologic cancer cell panel viability, ATPlite luminescence, 48 h; series mostly up to 57.5 µM
Procedure, shortened: as §1

Hek293T = assay: as above; settings: Gynecologic cancer cell panel viability, ATPlite luminescence, 48 h, control line for the selectivity index; series mostly up to 57.5 µM
Procedure, shortened: as §1

JEG-3 = assay: as above; settings: Gynecologic cancer cell panel viability, ATPlite luminescence, 48 h; series mostly up to 57.5 µM
Procedure, shortened: as §1

OV90 = assay: as above; settings: Gynecologic cancer cell panel viability, ATPlite luminescence, 48 h; series mostly up to 57.5 µM
Procedure, shortened: as §1

PA-1 = assay: as above; settings: Gynecologic cancer cell panel viability, ATPlite luminescence, 48 h; series mostly up to 57.5 µM
Procedure, shortened: as §1

Tov-21-G = assay: as above; settings: Gynecologic cancer cell panel viability, ATPlite luminescence, 48 h; series mostly up to 57.5 µM
Procedure, shortened: as §1

Tov112D = assay: as above; settings: Gynecologic cancer cell panel viability, ATPlite luminescence, 48 h; series mostly up to 57.5 µM
Procedure, shortened: as §1

[1] = Drug repurposing screens with cells derived from glioblastoma tumor samples (AID 1345199); settings: GBM patient neurospheres viability, ATP luminescence, 48 h; note: nearly all actives have a fitted effect of over 40% in size; note: potency is the fitted concentration of half-maximal effect; for activity, negative = cell killing: % is set by controls: 0 for no effect and ±100 for the full control effect
Procedure, shortened: (§2)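 Four patient lines of CD133+ GBM neurospheres were screened at several concentrations; hits were retested in those lines plus three slower-growing GBM lines, using 48-hour treatment and ATP-based viability.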

SKOV3 = assay: Primary qHTS to identify gynecologic anti-cancer compounds using libraries of approved drugs and bioactive compounds (AID 1345084); settings: Gynecologic cancer cell panel viability, ATPlite luminescence, 48 h; series mostly up to 57.5 µM; note: % is set by controls: 0 for no effect and ±100 for the full control effect; nearly all actives have a fitted effect of over 55% in size
Procedure, shortened: as §1

astro = assay: Drug repurposing screens with cells derived from glioblastoma tumor samples (AID 1345199); settings: viability, ATP luminescence, 48 h; series mostly up to 45.9 µM; note: nearly all actives have a fitted effect of over 40% in size; note: potency is the fitted concentration of half-maximal effect; for activity, negative = cell killing: % is set by controls: 0 for no effect and ±100 for the full control effect
Procedure, shortened: as §2

[2] = molecular target: Nuclear receptor subfamily 1 group I member 2 (Rattus norvegicus) (UniProt Q9R1A7); assay: qHTS assay for small molecule activators of the rat pregnane X receptor (rPXR) signaling pathway (AID 651751; call rule not given here; note: 0% is about no effect); settings: rPXR reporter cells, luciferase (One-Glo), 24 h
[3] = qHTS assay for small molecule activators of the human pregnane X receptor (PXR) signaling pathway (AID 720659; call rule not given here; note: 0% is about no effect)
[4] = at 45.9 µM (top of the series), tumour line B
[5] = at 45.9 µM (top of the series), tumour line D
[6] = at 46.1 µM (top of the series), tumour line C
[7] = at 20 µM (top of the series), tumour line C
[8] = at 21.2 µM (top of the series), tumour line B
[9] = at 21.2 µM (top of the series), tumour line D
[10] = at 21.3 µM (top of the series), tumour line A

Nuclear receptor subfamily 1 group I member 2 (Rattus norvegicus), sequence (Q9R1A7 whole entry, looked up): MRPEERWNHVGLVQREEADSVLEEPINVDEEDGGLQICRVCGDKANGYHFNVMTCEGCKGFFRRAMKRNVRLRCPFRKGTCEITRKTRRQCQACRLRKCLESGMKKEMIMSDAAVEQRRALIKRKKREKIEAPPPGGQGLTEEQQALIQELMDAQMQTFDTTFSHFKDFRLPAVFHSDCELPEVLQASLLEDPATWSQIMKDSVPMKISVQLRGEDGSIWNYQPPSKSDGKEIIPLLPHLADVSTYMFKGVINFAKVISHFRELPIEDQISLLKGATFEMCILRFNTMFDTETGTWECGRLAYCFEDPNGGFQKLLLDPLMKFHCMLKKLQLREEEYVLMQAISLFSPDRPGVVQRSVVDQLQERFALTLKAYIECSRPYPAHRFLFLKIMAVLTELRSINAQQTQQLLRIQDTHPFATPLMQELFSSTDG

C/C=C1\[C@H]2C=C(C)C[C@]1(N)c1ccc(=O)[nH]c1C2
inactive: outcome (C33A) | outcome (CAOV3) | outcome (CASKI) | outcome (Es-2) | outcome (HeLa) | outcome (Hek293T) | outcome (JEG-3) | Potency (OV90) | outcome (PA-1) | outcome (Tov-21-G) | outcome (Tov112D) | activity, negative = cell killing [1, 4] -6.65% | activity, negative = cell killing [1, 5] -6.44% | activity, negative = cell killing ([1]; at 46 µM (top of the series), tumour line A) -18.8% | activity, negative = cell killing [1, 6] 3.14%

C=CCN1C[C@H](C(=O)N(CCCN(C)C)C(=O)NCC)C[C@@H]2c3cccc4[nH]cc(c34)C[C@H]21
inactive: outcome (C33A) | outcome (CAOV3) | outcome (CASKI) | outcome (Es-2) | outcome (HeLa) | outcome (Hek293T) | outcome (JEG-3) | Potency (OV90) | outcome (PA-1) | outcome (SKOV3) | outcome (Tov-21-G) | outcome (Tov112D) | activity, negative = cell killing [1, 4] -13.1% | outcome (astro)

Cc1ccc2c(c1)c1c3n2CCNC3CCC1 (stereo not given)
inactive: outcome (C33A) | outcome (CAOV3) | outcome (CASKI) | outcome (Es-2) | outcome (HeLa) | outcome (Hek293T) | outcome (JEG-3) | Potency (OV90) | outcome (PA-1) | outcome (Tov-21-G) | outcome (Tov112D)

O=C(O)CCCCC1CCSS1 (stereo not given)
inactive: outcome (C33A) | outcome (CAOV3) | outcome (CASKI) | outcome (Es-2) | outcome (HeLa) | outcome (Hek293T) | outcome (JEG-3) | Potency (OV90) | outcome (PA-1) | outcome (SKOV3) | outcome (Tov-21-G) | outcome (Tov112D) | activity, negative = cell killing [1, 4] -9.35% | activity, negative = cell killing [1, 5] -12.2% | activity, negative = cell killing [1, 6] -7.1% | outcome (astro) | max response [2] -15% and -8.97% | outcome [3]

COc1ccc(O)cc1
inactive: outcome (C33A) | outcome (CAOV3) | outcome (CASKI) | outcome (Es-2) | outcome (HeLa) | outcome (Hek293T) | outcome (JEG-3) | Potency (OV90) | outcome (PA-1) | outcome (SKOV3) | outcome (Tov-21-G) | outcome (Tov112D) | activity, negative = cell killing [1, 4] -15% | activity, negative = cell killing [1, 5] -17.8% | activity, negative = cell killing [1, 6] -24.9% | outcome (astro) | max response [2] -3% | outcome [3]

C[n+]1ccccc1/C=N/O
inactive: outcome (C33A) | outcome (CAOV3) | outcome (CASKI) | outcome (Es-2) | outcome (HeLa) | outcome (Hek293T) | outcome (JEG-3) | Potency (OV90) | outcome (SKOV3) | outcome (Tov-21-G) | outcome (Tov112D) | activity, negative = cell killing [1, 7] -23.9% | activity, negative = cell killing [1, 8] -15% | activity, negative = cell killing [1, 9] -26.7% | activity, negative = cell killing [1, 10] -10.2% | outcome (astro)

Cc1ccsc1/C=C/C1=NCCCN1C
inactive: outcome (C33A) | outcome (CAOV3) | outcome (CASKI) | outcome (Es-2) | outcome (HeLa) | outcome (Hek293T) | outcome (JEG-3) | Potency (OV90) | outcome (PA-1) | outcome (Tov-21-G) | outcome (Tov112D) | activity, negative = cell killing [1, 7] -9.86% | activity, negative = cell killing [1, 8] -2.99% | activity, negative = cell killing [1, 9] -7.19% | activity, negative = cell killing [1, 10] -22.2%

COC(=O)c1ccc(O)cc1
inactive: outcome (C33A) | outcome (CAOV3) | outcome (CASKI) | outcome (Es-2) | outcome (HeLa) | outcome (Hek293T) | outcome (JEG-3) | Potency (OV90) | outcome (PA-1) | outcome (SKOV3) | outcome (Tov-21-G) | outcome (Tov112D) | activity, negative = cell killing [1, 4] -4.62% | activity, negative = cell killing [1, 5] -7.84% | activity, negative = cell killing [1, 6] -1.97% | outcome (astro) | max response [2] -3.01% | outcome [3]

COc1ccc(Cc2cnc(N)nc2N)cc1OC
inactive: outcome (C33A) | outcome (CAOV3) | outcome (CASKI) | outcome (Es-2) | outcome (HeLa) | outcome (Hek293T) | outcome (JEG-3) | Potency (OV90) | outcome (PA-1) | outcome (Tov-21-G) | outcome (Tov112D) | activity, negative = cell killing [1, 4] 11% | activity, negative = cell killing [1, 5] -18.1% | activity, negative = cell killing [1, 6] -4.34% | outcome (astro)

Cc1c(NC(=O)c2cccnc2)c(=O)n(-c2ccccc2)n1C
inactive: outcome (C33A) | outcome (CAOV3) | outcome (CASKI) | outcome (Es-2) | outcome (HeLa) | outcome (Hek293T) | outcome (JEG-3) | Potency (OV90) | outcome (PA-1) | outcome (Tov-21-G) | outcome (Tov112D) | activity, negative = cell killing [1, 7] -4.61% | activity, negative = cell killing [1, 8] 2.25% | activity, negative = cell killing [1, 9] 12.3% | activity, negative = cell killing [1, 10] -13.1% | outcome (astro)

CC(=O)Nc1cccc(O)c1
inactive: outcome (C33A) | outcome (CAOV3) | outcome (CASKI) | outcome (Es-2) | outcome (HeLa) | outcome (Hek293T) | outcome (JEG-3) | Potency (OV90) | outcome (PA-1) | outcome (SKOV3) | outcome (Tov-21-G) | outcome (Tov112D) | activity, negative = cell killing [1, 4] -7.47% | activity, negative = cell killing [1, 5] -9.18% | activity, negative = cell killing [1, 6] -17.1% | outcome (astro) | max response [2] -4.25% | outcome [3]

CCOc1ccccc1O[C@H](c1ccccc1)[C@H]1CNCCO1
inactive: outcome (C33A) | outcome (CAOV3) | outcome (CASKI) | outcome (Es-2) | outcome (HeLa) | outcome (Hek293T) | outcome (JEG-3) | Potency (OV90) | outcome (PA-1) | outcome (Tov-21-G) | outcome (Tov112D) | activity, negative = cell killing [1, 4] -15.3% | activity, negative = cell killing [1, 6] 11.5% | outcome (astro)
active: Potency ([1]; tumour line A) 12.6 µM

O=C(O)COC(=O)Cc1ccccc1Nc1c(Cl)cccc1Cl
inactive: outcome (C33A) | outcome (CAOV3) | outcome (CASKI) | outcome (Es-2) | outcome (HeLa) | outcome (Hek293T) | outcome (JEG-3) | Potency (OV90) | outcome (PA-1) | outcome (Tov-21-G) | outcome (Tov112D) | activity, negative = cell killing [1, 7] -2.19% | activity, negative = cell killing [1, 8] -12.4% | activity, negative = cell killing [1, 9] -4.64% | activity, negative = cell killing [1, 10] -12.9% | outcome (astro)
